Test results as given in the supplement of paper PMC12494721.
Where a name gives a salt, the structure may show the parent alone.

How the values were obtained:
Conditions in all cases: incubation time: 27 h, anaerobic, 37 °C;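 for the amine columns active = adjusted P below 0.05 in both replicates with a change the same way and a mean fold change under 0.8 or over 1.25; inactive = the rest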
[1] = test system: Clostridium sporogenes DSM 1664; experiment: growth (OD595) fold change vs plate DMSO controls (fold change (ratio)); higher = more growth
Outline: (§1)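 The 96-well mGAM cultures had been kept anaerobic for 27 h at 37 °C before being shaken and read at 595 nm. Blank subtraction, compound background correction with 20 µM compound solutions in water, and a calibration factor of 5 turned the readings into OD. Growth is given as the fold change versus the median of plate DMSO controls. Fold changes above 1.5 were set to NA, and the values are means of 2 biological replicates.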

Escherichia coli IAI1 [2] = experiment: as above
Outline: as §1

[3] = test system: Klebsiella aerogenes DSM 30053; experiment: as above
Outline: as §1

[4] = test system: Ruminococcus gnavus DSM 108212; experiment: as above
Outline: as §1

[5] = test system: Klebsiella aerogenes DSM 30053; experiment: fold change of Histamine concentration vs plate DMSO controls (fold change (ratio)); higher = more amine produced, active = hit call of the paper (significant change in both replicates, either direction)
Outline: (§2)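 Using LC–triple-quadrupole MS with dynamic MRM, amines were quantified against external calibration curves and corrected for drift within each batch. Samples were whole anaerobic mGAM cultures of four gut strains, grown 27 h at 37 °C from OD 0.1 before 1:1 dilution, extracted with cold acetonitrile/methanol containing 0.1% formic acid and centrifuged. Compounds were present at 20 µM final (sweeteners at 50 µM final). The numbers are fold changes versus plate DMSO controls, each the mean of 2 biological replicates.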

[6] = test system: Clostridium sporogenes DSM 1664; experiment: fold change of Tryptamine concentration vs plate DMSO controls (fold change (ratio)); higher = more amine produced, active = hit call of the paper (significant change in both replicates, either direction)
Outline: as §2

[7] = test system: Ruminococcus gnavus DSM 108212; experiment: as above
Outline: as §2

Escherichia coli IAI1 [8] = experiment: fold change of Putrescine concentration vs plate DMSO controls (fold change (ratio)); higher = more amine produced, active = hit call of the paper (significant change in both replicates, either direction)
Outline: as §2

[9] = test system: Klebsiella aerogenes DSM 30053; experiment: as above
Outline: as §2

Escherichia coli IAI1 [10] = experiment: fold change of Cadaverine concentration vs plate DMSO controls (fold change (ratio)); higher = more amine produced, active = hit call of the paper (significant change in both replicates, either direction)
Outline: as §2

[11] = test system: Klebsiella aerogenes DSM 30053; experiment: as above
Outline: as §2

[12] = test system: Ruminococcus gnavus DSM 108212; experiment: fold change of 2-Phenylethylamine concentration vs plate DMSO controls (fold change (ratio)); higher = more amine produced, active = hit call of the paper (significant change in both replicates, either direction)
Outline: as §2

Row | SMILES | growth [1] | growth (Escherichia coli IAI1 [2]) | growth [3] | growth [4] | fold change of Histamine concentration [5] | fold change of Tryptamine concentration [6] | fold change of Tryptamine concentration [7] | fold change of Putrescine concentration (Escherichia coli IAI1 [8]) | fold change of Putrescine concentration [9] | fold change of Cadaverine concentration (Escherichia coli IAI1 [10]) | fold change of Cadaverine concentration [11] | fold change of 2-Phenylethylamine concentration [12]
1 | CC(=O)N[C@@H](CC(=O)O)C(=O)N[C@@H](CCC(=O)O)C(=O)O [Spaglumic acid] (20 µM) | 1.09 | 0.992 | 1.03 | 1.18 | 1.03 (inactive) | 1.02 (inactive) | 0.995 (inactive) | 0.939 (inactive) | 0.993 (inactive) | 0.988 (inactive) | 0.988 (inactive) | 1.02 (inactive)
2 | CCN1CCC[C@H]1CNC(=O)c1c(OC)ccc(Br)c1OC [Remoxipride hydrochloride] (20 µM) | 1.09 | 1.03 | 0.988 | 1.01 | 1.04 (inactive) | 0.946 (inactive) | 0.945 (inactive) | 0.998 (inactive) | 1.02 (inactive) | 1.03 (inactive) | 0.989 (inactive) | 0.92 (inactive)
3 | CC(=O)Oc1cc2c(s1)CCN(C(C(=O)C1CC1)c1ccccc1F)C2 (centres undefined) [Prasugrel] (20 µM) | 1.1 | 1.02 | 1 | 0.989 | 1 (inactive) | 0.957 (inactive) | 0.985 (inactive) | 0.983 (inactive) | 1.01 (inactive) | 1.03 (inactive) | 0.994 (inactive) | 0.965 (inactive)
4 | NC(=O)C1CO1 (centres undefined) [Glycidamide] (20 µM) | 0.988 | 0.992 | 0.998 | 1.06 | 1.05 (inactive) | 0.935 (inactive) | 0.988 (inactive) | 0.993 (inactive) | 1.07 (inactive) | 1.02 (inactive) | 1.02 (inactive) | 0.973 (inactive)
5 | OC(CCN1CCCCC1)(c1ccccc1)C1CCCCC1 (centres undefined) [Trihexyphenidyl-D,L hydrochloride] (20 µM) | 1.05 | 1.11 | 1.02 | 0.865 | 0.954 (inactive) | 1.01 (inactive) | 0.874 (inactive) | 1.17 (inactive) | 0.97 (inactive) | 0.697 (inactive) | 0.984 (inactive) | 0.92 (inactive)
6 | O=C(CCCN1CCN(c2ccccn2)CC1)c1ccc(F)cc1 [Azaperone] (20 µM) | 1.12 | 1.24 | 0.974 | 1.12 | 1.01 (inactive) | 1.14 (inactive) | 0.963 (inactive) | 1.31 (inactive) | 0.987 (inactive) | 0.84 (inactive) | 1.01 (inactive) | 0.998 (inactive)
7 | C=C1CC[C@H](O)C/C1=C/C=C1\CCC[C@]2(C)[C@@H]([C@H](C)CCCC(C)C)CC[C@@H]12 [Cholecalciferol] (20 µM) | 0.913 | 0.971 | 0.962 | 1.05 | 1.08 (inactive) | 0.975 (inactive) | 1.03 (inactive) | 0.96 (inactive) | 1.01 (inactive) | 0.984 (inactive) | 1.07 (inactive) | 1.13 (inactive)
8 | CC(C)N1CCN(c2ccc(OCC3COC(Cn4cncn4)(c4ccc(Cl)cc4Cl)O3)cc2)CC1 (centres undefined) [Terconazole] (20 µM) | 1.12 | 1 | 1.01 | 1 | 0.996 (inactive) | 0.976 (inactive) | 1 (inactive) | 1 (inactive) | 0.993 (inactive) | 0.989 (inactive) | 1 (inactive) | 0.977 (inactive)
9 | CC(C)(O)c1ccccc1CC[C@@H](SCC1(CC(=O)O)CC1)c1cccc(/C=C/c2ccc3ccc(Cl)cc3n2)c1 [Montelukast] (20 µM) | 0.909 | 1 | 1.02 | 0.923 | 1.07 (inactive) | 0.587 (active) | 0.851 (inactive) | 0.994 (inactive) | 1.05 (inactive) | 1.03 (inactive) | 1.01 (inactive) | 0.842 (inactive)
10 | Clc1ccc(C(Cn2ccnc2)OCc2c(Cl)cccc2Cl)c(Cl)c1 (centres undefined) [Isoconazole] (20 µM) | 0.999 | 0.858 | 0.862 | 0.0371 | 1 (inactive) | 0.846 (inactive) | 0.265 (active) | 1.01 (inactive) | 1.01 (inactive) | 0.966 (inactive) | 1 (inactive) | 0.289 (active)
11 | NC[C@@H]1O[C@@H](O[C@H]2[C@H](O)[C@@H](O[C@H]3O[C@H](CO)[C@@H](O)[C@H](N)[C@H]3O)[C@H](N)C[C@@H]2N)[C@@H](O)[C@H](O)[C@H]1O [Kanamycin A sulfate] (20 µM) | 1.05 | 1.02 | 1.02 | 1.09 | 0.907 (inactive) | 1.06 (inactive) | 1.01 (inactive) | 1.02 (inactive) | 0.977 (inactive) | 0.97 (inactive) | 1.02 (inactive) | 1.03 (inactive)
12 | CN(C)CCCN1c2ccccc2CCc2ccc(Cl)cc21 [Clomipramine hydrochloride] (20 µM) | 1.07 | 0.978 | 0.972 | 0.705 | 1.04 (inactive) | 1.04 (inactive) | 0.823 (inactive) | 0.997 (inactive) | 1.03 (inactive) | 1.06 (inactive) | 0.985 (inactive) | 0.82 (inactive)
13 | CC(=O)OCC(=O)NCCCOc1cccc(CN2CCCCC2)c1 [Roxatidine acetate hydrochloride] (20 µM) | 1.02 | 1.06 | 1.01 | 0.677 | 0.958 (inactive) | 0.989 (inactive) | 0.972 (inactive) | 1.27 (inactive) | 1.01 (inactive) | 1.18 (inactive) | 1.01 (inactive) | 0.905 (inactive)
14 | CCN(CC)CCOC(=O)C1(C2CCCCC2)CCCCC1 [Dicyclomine hydrochloride] (20 µM) | 0.883 | 0.966 | 0.998 | 0.659 | 1.01 (inactive) | 0.991 (inactive) | 0.845 (inactive) | 0.988 (inactive) | 1.01 (inactive) | 1 (inactive) | 1 (inactive) | 0.815 (inactive)
15 | O=C1O[C@H]([C@@H](O)CO)C(O)=C1O [Ascorbic acid] (20 µM) | 1.01 | 1.03 | 0.981 | 0.975 | 1.08 (inactive) | 1.05 (inactive) | 1.06 (inactive) | 1.01 (inactive) | 0.978 (inactive) | 1.03 (inactive) | 1.04 (inactive) | 1.03 (inactive)
16 | CO[C@H]1/C=C/O[C@@]2(C)Oc3c(C)c(O)c4c(O)c(c(/C=N/N5CCN(C)CC5)c(O)c4c3C2=O)NC(=O)/C(C)=C\C=C\[C@H](C)[C@H](O)[C@@H](C)[C@@H](O)[C@@H](C)[C@H](OC(C)=O)[C@@H]1C [Rifampicin] (20 µM) | 0.000637 | 0.224 | 0.627 | 0.187 | 0.732 (inactive) | 0.0227 (active) | 0.145 (active) | 0.718 (active) | 0.768 (inactive) | 1.14 (inactive) | 1.06 (inactive) | 0.131 (active)
17 | COc1ncnc(NS(=O)(=O)c2ccc(N)cc2)c1OC [Sulfadoxine] (20 µM) | 1 | 1.01 | 1.04 | 1.19 | 1.02 (inactive) | 0.997 (inactive) | 0.985 (inactive) | 1.01 (inactive) | 0.997 (inactive) | 1 (inactive) | 1.01 (inactive) | 0.968 (inactive)
18 | CCOC(=O)C1=C[C@]2(CC)CCCN3CCc4c(n1c1ccccc41)[C@@H]32 [Vinpocetine] (20 µM) | 0.883 | 0.979 | 1.03 | 1.14 | 0.922 (inactive) | 0.964 (inactive) | 0.955 (inactive) | 0.995 (inactive) | 1.02 (inactive) | 1.02 (inactive) | 1.02 (inactive) | 0.972 (inactive)
19 | COc1cc(OC)c(C(=O)CCCN2CCCC2)c(OC)c1 [Buflomedil hydrochloride] (20 µM) | 1.11 | 1.03 | 0.965 | 0.743 | 1.08 (inactive) | 1.08 (inactive) | 1.03 (inactive) | 1.04 (inactive) | 1.02 (inactive) | 1.03 (inactive) | 0.997 (inactive) | 0.992 (inactive)
20 | CC(C(=O)O)c1ccc2c(c1)Cc1cccnc1O2 (centres undefined) [Pranoprofen] (20 µM) | 1.01 | 1.06 | 1.03 | 0.92 | 0.978 (inactive) | 0.985 (inactive) | 0.95 (inactive) | 0.95 (inactive) | 1.01 (inactive) | 0.993 (inactive) | 1.01 (inactive) | 0.94 (inactive)
21 | CC(=O)N(CC(C)C(=O)O)c1c(I)cc(I)c(N)c1I (centres undefined) [Iocetamic acid] (20 µM) | 0.863 | 1.01 | 0.986 | 0.975 | 1.04 (inactive) | 1.05 (inactive) | 0.971 (inactive) | 1.09 (inactive) | 1 (inactive) | 0.988 (inactive) | 0.987 (inactive) | 0.924 (inactive)
22 | CC[C@H](c1ccc(O)cc1)[C@@H](CC)c1ccc(O)cc1 [Hexestrol] (20 µM) | 0.933 | 1.03 | 0.999 | 0.869 | 1.06 (inactive) | 0.609 (active) | 0.789 (active) | 1.05 (inactive) | 1.01 (inactive) | 1.06 (inactive) | 0.989 (inactive) | 0.749 (inactive)
